# Results filed as inconclusive are left out. Calls of active or inactive are those of the source. Rule for the calls, unless noted: active = hit-call score of the fitted dose curve at least 0.9, where 1 is the maximum; inactive = score below 0.9.
# Read-out: Intercellular Adhesion Molecule 1 (ICAM1), ICAM1 (gene 3383)
# Test: BSK_3C_ICAM1: BioMAP Diversity Plus: 3C Assay for Intercellular Adhesion Molecule 1 (ICAM1) Biomarker Activity (AID 2283003)
# Conditions: primary human endothelial cells (HUVEC); actives raise or lower the signal
# How it was run: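 ICAM-1 levels measured by ELISA after HUVEC cultures in the 3C system had been dosed for 24 h. Gain or loss of signal relative to DMSO was fitted in both directions.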
Structure (SMILES),outcome,AC50
CCCCCCCCCCC,inactive,–
Cc1ccc2ncccc2c1,inactive,–
O=C(O)Cc1ccccc1Nc1c(Cl)cccc1Cl,inactive,–
COCCOCCOC,inactive,–
C=CCc1ccc(O)c(OC)c1,inactive,–
COC(=O)c1ccc(O)cc1,inactive,–
CCCCc1ccc2c(n1)[C@@H](c1ccc(OC)cc1C[C@H](C)C(=O)O)[C@H](C(=O)O)[C@H]2c1ccc2c(c1)OCO2,inactive,–
O=c1c(O)c(-c2ccc(O)c(O)c2)oc2cc(O)cc(O)c12,inactive,–
c1cc(-c2ccncc2)ccn1,inactive,–
C[C@]12C=CC(=O)C=C1CC[C@@H]1[C@@H]2C(=O)C[C@@]2(C)[C@H]1CC[C@]2(O)C(=O)CO,inactive,–
Cc1c(C(=O)O)c(O)cc2c1C(=O)c1c(O)c([C@@H]3O[C@H](CO)[C@@H](O)[C@H](O)[C@H]3O)c(O)c(O)c1C2=O,inactive,–
Cc1cccc(Nc2cc(Cl)nc(SCC(=O)O)n2)c1C,inactive,–
CCOC(=O)C(C)(C)Oc1ccc(Cl)cc1,inactive,–
CC1(C)CC(N=C=O)CC(C)(CN=C=O)C1 (stereo not given),inactive,–
NS(=O)(=O)c1cc2c(cc1Cl)NCNS2(=O)=O,inactive,–
Cc1nc(C)nc(N2C[C@@H](C)N(c3ccnc([C@@H](C)O)n3)[C@@H](C)C2)n1,inactive,–
CCCCOC(=O)CCCCCCCCC(=O)OCCCC,inactive,–
COc1cc(-c2nc(NC(=O)c3cc4cc(C)cc(C)c4n3CC(=O)O)sc2CCC2CCCCC2)c(OC)cc1Cl,–,5.54 µM (active)
OC[C@@H](O)[C@@H](O)[C@H](O)[C@H](O)CO,inactive,–
Cc1nc(-c2ccc3c(c2)CCN(CCC2CCC(NC(=O)/C=C/c4ccc(F)cc4)CC2)CC3)no1 (stereo not given),inactive,–
NCC1(Cc2noc(=O)[nH]2)CCCCC1,inactive,–
CCOC(=O)CCC(=O)OCC,inactive,–
Cc1cccc([N+](=O)[O-])c1C,inactive,–
C=CCOC(=O)c1ccccc1C(=O)OCC=C,inactive,–
Cc1cccc(C)c1O,inactive,–
CC(CO)OC(C)CO (stereo not given) (tested in a mixture with another compound),inactive,–
CCCCCCCCCCCCCO,–,37.5 µM (active)
O=C(O)CCCCC(=O)O,inactive,–
O=[N+]([O-])C(CO)(CO)CO,inactive,–
CCCCCCCCCCCCCCCCCC(=O)O,inactive,–

# Biological target: human Retinoic Acid Receptor beta (RARb), RARB (gene 5915) (UniProt P10826)
# Sequence (P10826 whole entry, looked up): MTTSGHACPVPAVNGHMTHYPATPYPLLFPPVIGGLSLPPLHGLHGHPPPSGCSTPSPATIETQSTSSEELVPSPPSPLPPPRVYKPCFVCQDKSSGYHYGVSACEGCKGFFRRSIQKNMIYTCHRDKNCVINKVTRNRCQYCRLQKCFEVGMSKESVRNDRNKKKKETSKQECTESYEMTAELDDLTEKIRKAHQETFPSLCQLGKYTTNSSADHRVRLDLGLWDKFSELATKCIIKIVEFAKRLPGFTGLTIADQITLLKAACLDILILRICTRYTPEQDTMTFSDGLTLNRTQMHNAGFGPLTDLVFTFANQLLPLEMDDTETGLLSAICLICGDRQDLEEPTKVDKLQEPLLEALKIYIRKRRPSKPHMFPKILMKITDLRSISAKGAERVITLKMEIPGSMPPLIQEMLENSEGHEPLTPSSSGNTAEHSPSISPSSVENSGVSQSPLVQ
# Test: ATG_RARb_TRANS: Attagene TRANS-FACTORIAL HepG2 Assay for human Retinoic Acid Receptor beta (AID 2283004; active = hit-call score of the fitted dose curve at least 0.9, where 1 is the maximum)
# Conditions: not given
# How it was run: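 Readout is reporter mRNA induction: RNA reverse-transcribed, PCR-amplified, FAM-labelled, HpaI-cut and resolved by capillary electrophoresis. Transiently transfected HepG2 cells carrying exogenous NR–Gal4 chimeras were dosed for 24 h; activity fitted upward relative to DMSO.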
row,Structure (SMILES),outcome
1,Cc1ccc2ncccc2c1,inactive
2,COCCOCCOC,inactive
3,Cc1cccc(Nc2cc(Cl)nc(SCC(=O)O)n2)c1C,inactive
4,NCC1(Cc2noc(=O)[nH]2)CCCCC1,inactive
5,CCOC(=O)CCC(=O)OCC,inactive
6,O=[N+]([O-])C(CO)(CO)CO,inactive

# Biological target: Retinoic acid receptor alpha (Homo sapiens) (UniProt P10276)
# Sequence (P10276 whole entry, looked up): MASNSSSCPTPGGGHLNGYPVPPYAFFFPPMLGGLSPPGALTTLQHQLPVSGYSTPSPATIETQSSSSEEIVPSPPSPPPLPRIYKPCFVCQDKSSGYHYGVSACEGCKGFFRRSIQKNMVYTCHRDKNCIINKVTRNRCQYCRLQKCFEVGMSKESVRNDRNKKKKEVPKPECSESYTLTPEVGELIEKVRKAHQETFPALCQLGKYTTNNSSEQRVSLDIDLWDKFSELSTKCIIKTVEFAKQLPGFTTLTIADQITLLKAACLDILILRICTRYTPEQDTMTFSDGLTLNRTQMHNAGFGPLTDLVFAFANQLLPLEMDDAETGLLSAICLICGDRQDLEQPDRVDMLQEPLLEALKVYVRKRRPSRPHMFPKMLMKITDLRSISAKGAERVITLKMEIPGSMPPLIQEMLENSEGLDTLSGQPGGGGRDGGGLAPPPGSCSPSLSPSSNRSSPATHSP
# Test: ATG_RARa_TRANS: Attagene TRANS-FACTORIAL HepG2 Assay for human Retinoic Acid Receptor alpha (RARa) (AID 2283005; active = hit-call score of the fitted dose curve at least 0.9, where 1 is the maximum)
# Conditions: not given
# How it was run: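 Reporter transcripts, measured by RT-PCR with fluorescent labeling and capillary electrophoresis after 24 h dosing, reflect activity of an exogenous human RARa–GAL4 fusion in transiently transfected HepG2. Fitted for increase relative to DMSO.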
row,Structure (SMILES),outcome
1,c1cc(-c2ccncc2)ccn1,inactive
2,Cc1c(C(=O)O)c(O)cc2c1C(=O)c1c(O)c([C@@H]3O[C@H](CO)[C@@H](O)[C@H](O)[C@H]3O)c(O)c(O)c1C2=O,inactive
3,OC[C@@H](O)[C@@H](O)[C@H](O)[C@H](O)CO,inactive
4,C=CCOC(=O)c1ccccc1C(=O)OCC=C,inactive

# Read-out: not listed separately
# Test: BSK_3C_Proliferation: Cell Proliferation Assessment in the BioMAP Diversity Plus: 3C Assay (AID 2283006);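 for AC50: potency may reflect either rise or fall in cell number versus DMSO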
# Conditions: primary human endothelial cells (HUVEC)
# How it was run: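 Read-out is total protein by SRB absorbance at 560 nm, taken as a proxy for relative cell number. Primary human umbilical vein endothelium cultured below confluence was dosed for 48 h, TCA-fixed and SRB-stained; curves were fitted bidirectionally versus DMSO.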
Structure (SMILES),outcome,AC50
CCCCCCCCCCC,inactive,–
Cc1ccc2ncccc2c1,inactive,–
O=C(O)Cc1ccccc1Nc1c(Cl)cccc1Cl,inactive,–
COCCOCCOC,inactive,–
C=CCc1ccc(O)c(OC)c1,inactive,–
COC(=O)c1ccc(O)cc1,inactive,–
CCCCc1ccc2c(n1)[C@@H](c1ccc(OC)cc1C[C@H](C)C(=O)O)[C@H](C(=O)O)[C@H]2c1ccc2c(c1)OCO2,inactive,–
O=c1c(O)c(-c2ccc(O)c(O)c2)oc2cc(O)cc(O)c12,–,26.8 µM (active)
c1cc(-c2ccncc2)ccn1,inactive,–
C[C@]12C=CC(=O)C=C1CC[C@@H]1[C@@H]2C(=O)C[C@@]2(C)[C@H]1CC[C@]2(O)C(=O)CO,inactive,–
Cc1c(C(=O)O)c(O)cc2c1C(=O)c1c(O)c([C@@H]3O[C@H](CO)[C@@H](O)[C@H](O)[C@H]3O)c(O)c(O)c1C2=O,inactive,–
Cc1cccc(Nc2cc(Cl)nc(SCC(=O)O)n2)c1C,inactive,–
CCOC(=O)C(C)(C)Oc1ccc(Cl)cc1,inactive,–
CC1(C)CC(N=C=O)CC(C)(CN=C=O)C1 (stereo not given),inactive,–
NS(=O)(=O)c1cc2c(cc1Cl)NCNS2(=O)=O,inactive,–
Cc1nc(C)nc(N2C[C@@H](C)N(c3ccnc([C@@H](C)O)n3)[C@@H](C)C2)n1,inactive,–
CCCCOC(=O)CCCCCCCCC(=O)OCCCC,inactive,–
COc1cc(-c2nc(NC(=O)c3cc4cc(C)cc(C)c4n3CC(=O)O)sc2CCC2CCCCC2)c(OC)cc1Cl,–,3.78 µM (active)
OC[C@@H](O)[C@@H](O)[C@H](O)[C@H](O)CO,inactive,–
Cc1nc(-c2ccc3c(c2)CCN(CCC2CCC(NC(=O)/C=C/c4ccc(F)cc4)CC2)CC3)no1 (stereo not given),–,4.71 µM (active)
NCC1(Cc2noc(=O)[nH]2)CCCCC1,inactive,–
CCOC(=O)CCC(=O)OCC,inactive,–
Cc1cccc([N+](=O)[O-])c1C,inactive,–
C=CCOC(=O)c1ccccc1C(=O)OCC=C,inactive,–
Cc1cccc(C)c1O,inactive,–
CC(CO)OC(C)CO (stereo not given) (tested in a mixture with another compound),inactive,–
CCCCCCCCCCCCCO,–,14.9 µM (active)
O=C(O)CCCCC(=O)O,inactive,–
O=[N+]([O-])C(CO)(CO)CO,inactive,–
CCCCCCCCCCCCCCCCCC(=O)O,–,3.97 µM (active)
